“And” between values parts separate entries of the source, which are not always exact repeats. Equal values may be shown once. Results filed as inconclusive are left out. A structure can be active in one record and inactive in another. The source made the active and inactive calls. Unless noted, the call rests on the fitted dose curve; in most records, active means well fitted curve in the direction sought with a large enough effect in the repeat runs; inconclusive means weak or mixed curves; inactive means no such curve, though single readings can be large; an effect the other way counts as inactive or inconclusive.

Assay [1] is described as follows: qHTS assay for identifying genotoxic compounds that show differential cytotoxicity against isogenic chicken DT40 cell lines with known DNA damage response pathways - wild type cell line (AID 743012). Further: nearly all actives have a fitted effect of over 60% in size. Further: potency means the concentration at half of the fitted maximal effect. The gist of the method: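 Cytotoxicity in repair-proficient parental chicken DT40 cells serves as the comparator for Rad54/Ku70- and Rev3-deficient lines. Cells were exposed to compounds for 40 h at 37 C/5% CO2, and ATP-based luminescence (CellTiter-Glo) measured viability.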
A general note: In qHTS, concentration-response curves come from the screen itself.

Assay [2] can be described thus: qHTS assay for identifying genotoxic compounds that show differential cytotoxicity against isogenic chicken DT40 cell lines with known DNA damage response pathways - Rev3 mutant cell line (AID 743014). Further: nearly all actives have a fitted effect of over 55% in size. Further: potency means the concentration at half of the fitted maximal effect.
A short description of assay [3]: qHTS assay for identifying genotoxic compounds that show differential cytotoxicity against isogenic chicken DT40 cell lines with known DNA damage response pathways - Rad54/Ku70 mutant cell line (AID 743015). Further: nearly all actives have a fitted effect of over 60% in size. Further: potency means the concentration at half of the fitted maximal effect.
Assay [4] can be described thus: qHTS assay to identify small molecule antagonists of the androgen receptor (AR) signaling pathway - cell viability counter screen (AID 743033; further: nearly all actives have a fitted effect of over 45% in size; further: potency means the concentration at half of the fitted maximal effect).
Assay [5] addresses Androgen receptor (Homo sapiens) (UniProt P10275). Put plainly: qHTS assay to identify small molecule agonists of the androgen receptor (AR) signaling pathway using the MDA cell line (AID 743040; further: nearly all actives have a fitted effect of over 20% in size). Put shortly:
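Stable MMTV-luciferase reporter in MDA-kb2 cells; note the promoter carries GR as well as AR response elements. 16 h compound treatment, 37C, 0% CO2; ONE-Glo luminescence endpoint.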

The nature of assay [6]: qHTS assay to identify small molecule antagonists of the androgen receptor (AR) signaling pathway using the MDA cell line - cell viability counter screen (AID 743041; further: nearly all actives have a fitted effect of over 45% in size; further: potency means the concentration at half of the fitted maximal effect). Put shortly: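 Using the breast carcinoma line MDA-kb2 AR-luc, test chemicals were co-incubated with R1881 for 16 h; CellTiter-Fluor reagent, added at 15.5 h, provided a fluorescence measure of live cells.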

Assay [7] addresses Androgen receptor (Homo sapiens) (UniProt P10275). Nature of the assay: qHTS assay to identify small molecule antagonists of the androgen receptor (AR) signaling pathway using the MDA cell line (AID 743042; further: nearly all actives have a fitted effect of over 55% in size; further: potency means the concentration at half of the fitted maximal effect). The gist of the method:
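Antagonist mode: compounds plus R1881 agonist added to MDA-kb2 AR-luc cells, incubated 16 h at 37C. Luciferase reporter luminescence quantified, with multiplexed CellTiter-Fluor readout for cell viability.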

Assay [8] can be described thus: qHTS assay to identify small molecule antagonists of the thyroid receptor (TR) signaling pathway - cell viability counter screen (AID 743064). Further: nearly all actives have a fitted effect of over 50% in size. Further: potency means the concentration at half of the fitted maximal effect. The gist of the method:
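Same-well viability check: GH3.TRE-Luc cells stimulated with 1 nM T3 alongside test compound for 23.5 h, followed by CellTiter-Fluor fluorescence.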

Assay [9] is described as follows: qHTS assay to identify small molecule antagonists of the thyroid receptor (TR) signaling pathway (AID 743065). Further: nearly all actives have a fitted effect of over 55% in size. Further: potency means the concentration at half of the fitted maximal effect. Put shortly: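 Antagonism measured as loss of luciferase signal in GH3 cells stably carrying a TRE-luciferase reporter, co-treated with compound and T3 (1 nM final) for 23.5 h at 37 C. Viability was read in the same well by CellTiter-Fluor.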
Assay [10] deals with thyroid hormone receptor (rat, GH3 cells). Put plainly: qHTS assay to identify small molecule agonists of the thyroid receptor (TR) signaling pathway (AID 743066; calls by dose curve).
In assay [11] the target is Estrogen receptor (Homo sapiens) (UniProt P03372). Nature of the assay: qHTS assay to identify small molecule antagonists of the estrogen receptor alpha (ER-alpha) signaling pathway (AID 743069; active means well fitted curve in the direction sought with a large enough effect in the signal ratio in the repeat runs, not every such curve was filed as active; the % refers to the signal ratio). Put shortly:
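Fluorescence intensity from a beta-lactamase FRET substrate served as the read-out. Cells: HEK293 with stably integrated ER-alpha-UAS-bla reporter. Agonist 17beta-estradiol was co-added with compounds; incubation 18 hr at 37C, substrate 2 hr at room temperature.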

The nature of assay [12]: qHTS assay to identify small molecule antagonists of the estrogen receptor alpha (ER-alpha) signaling pathway - cell viability counter screen (AID 743074; calls by dose curve; further: nearly all actives have a fitted effect of over 45% in size; further: potency means the concentration at half of the fitted maximal effect).
The target of assay [13] is Estrogen receptor (Homo sapiens) (UniProt P03372). Put plainly: qHTS assay to identify small molecule agonists of the estrogen receptor alpha (ER-alpha) signaling pathway (AID 743075; calls by dose curve; further: potency means the concentration at half of the fitted maximal effect).
Assay [14] is described as follows: qHTS assay to identify small molecule antagonists of the estrogen receptor alpha (ER-alpha) signaling pathway using the BG1 cell line - cell viability counter screen (AID 743081).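 Further: compound given together with 17beta-estradiol as the ER stimulus; nearly all actives have a fitted effect of over 45% in size.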 Further: potency means the concentration at half of the fitted maximal effect.
The target in the next assay is Aromatase (Homo sapiens) (UniProt P11511). Nature of the assay: qHTS assay to identify aromatase inhibitors (AID 743083). Further: nearly all actives have a fitted effect of over 55% in size. Further: potency means the concentration at half of the fitted maximal effect.
Assay [15] is described as follows: qHTS assay to identify small molecule antagonists of the glucocorticoid receptor (GR) signaling pathway - cell viability counter screen (AID 720693). Further: nearly all actives have a fitted effect of over 55% in size.
Assay [16] addresses Estrogen receptor (Homo sapiens) (UniProt P03372). Nature of the assay: qHTS assay to identify small molecule agonists of the estrogen receptor alpha (ER-alpha) signaling pathway using the BG1 cell line (AID 743079). Further: nearly all actives have a fitted effect of over 20% in size. The conditions noted are these: BG1Luc4E2 cells, ERE-luciferase agonist, 22 h; activation: at 70.3 µM (top of the series).
Assay [17] in a line: qHTS assay to identify small molecule antagonists of the estrogen receptor alpha (ER-alpha) signaling pathway using the BG1 cell line (AID 743080; calls by dose curve;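 further: BG1 cells stimulated with 17beta-estradiol alongside compound; nearly all actives have a fitted effect of over 25% in size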). The gist of the method: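 Quantitative HTS on the Tox21 10K library: BG1 cells with endogenous ER-alpha and ERE-luciferase reporter, 17beta-estradiol stimulation, 21.5 h compound exposure, luminescence endpoint with parallel fluorescence cytotoxicity counter-read.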

The target of assay [18] is Androgen receptor (Homo sapiens) (UniProt P10275). Put plainly: qHTS assay to identify small molecule antagonists of the androgen receptor (AR) signaling pathway (AID 743035; active means well fitted inhibition curve with a large enough effect in the signal ratio in the repeat runs, not every such curve was filed as active; the % refers to the signal ratio). The gist of the method:
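Steps: seed AR-UAS-bla GripTite HEK293 cells, incubate 4 h at 37C; pin in test compound, then add agonist R1881; incubate 16 h at 37C; add LiveBLAzer B/G FRET substrate, 2 h at room temperature; read fluorescence.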

Assay [19] shares this target. Nature of the assay: qHTS assay to identify small molecule agonists of the androgen receptor (AR) signaling pathway (AID 743036; active means well fitted activation curve with a large enough effect in the signal ratio in the repeat runs, with a control signal flat, not every such curve was filed as active; the % refers to the signal ratio). Put shortly:
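Agonist activity was scored by beta-lactamase reporter fluorescence in stably transfected HEK293 cells exposed to compounds for 16 h at 37C and 5% CO2. Substrate loading took 2 h at room temperature.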
On the % scale 0 is the no-effect control and ±100 the full control effect.

Estrogen receptor (Homo sapiens), sequence (P03372 whole entry, looked up): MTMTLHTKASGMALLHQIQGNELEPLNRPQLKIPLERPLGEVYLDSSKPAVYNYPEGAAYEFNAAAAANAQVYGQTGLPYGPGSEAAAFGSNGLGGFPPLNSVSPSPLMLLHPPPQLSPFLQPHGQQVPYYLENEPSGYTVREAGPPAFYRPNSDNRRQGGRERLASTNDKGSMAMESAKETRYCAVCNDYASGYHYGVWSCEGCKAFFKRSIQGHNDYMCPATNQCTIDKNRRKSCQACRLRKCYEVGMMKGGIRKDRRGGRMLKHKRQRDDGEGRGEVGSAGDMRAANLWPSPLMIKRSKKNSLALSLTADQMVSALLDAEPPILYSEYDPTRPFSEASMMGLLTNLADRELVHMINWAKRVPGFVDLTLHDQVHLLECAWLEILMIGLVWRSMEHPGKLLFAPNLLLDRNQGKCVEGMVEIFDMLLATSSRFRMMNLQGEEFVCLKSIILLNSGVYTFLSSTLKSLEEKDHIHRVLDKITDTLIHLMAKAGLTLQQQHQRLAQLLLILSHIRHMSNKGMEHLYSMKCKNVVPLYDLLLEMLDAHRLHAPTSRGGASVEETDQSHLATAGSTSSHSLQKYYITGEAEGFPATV
Androgen receptor (Homo sapiens), sequence (P10275 whole entry, looked up): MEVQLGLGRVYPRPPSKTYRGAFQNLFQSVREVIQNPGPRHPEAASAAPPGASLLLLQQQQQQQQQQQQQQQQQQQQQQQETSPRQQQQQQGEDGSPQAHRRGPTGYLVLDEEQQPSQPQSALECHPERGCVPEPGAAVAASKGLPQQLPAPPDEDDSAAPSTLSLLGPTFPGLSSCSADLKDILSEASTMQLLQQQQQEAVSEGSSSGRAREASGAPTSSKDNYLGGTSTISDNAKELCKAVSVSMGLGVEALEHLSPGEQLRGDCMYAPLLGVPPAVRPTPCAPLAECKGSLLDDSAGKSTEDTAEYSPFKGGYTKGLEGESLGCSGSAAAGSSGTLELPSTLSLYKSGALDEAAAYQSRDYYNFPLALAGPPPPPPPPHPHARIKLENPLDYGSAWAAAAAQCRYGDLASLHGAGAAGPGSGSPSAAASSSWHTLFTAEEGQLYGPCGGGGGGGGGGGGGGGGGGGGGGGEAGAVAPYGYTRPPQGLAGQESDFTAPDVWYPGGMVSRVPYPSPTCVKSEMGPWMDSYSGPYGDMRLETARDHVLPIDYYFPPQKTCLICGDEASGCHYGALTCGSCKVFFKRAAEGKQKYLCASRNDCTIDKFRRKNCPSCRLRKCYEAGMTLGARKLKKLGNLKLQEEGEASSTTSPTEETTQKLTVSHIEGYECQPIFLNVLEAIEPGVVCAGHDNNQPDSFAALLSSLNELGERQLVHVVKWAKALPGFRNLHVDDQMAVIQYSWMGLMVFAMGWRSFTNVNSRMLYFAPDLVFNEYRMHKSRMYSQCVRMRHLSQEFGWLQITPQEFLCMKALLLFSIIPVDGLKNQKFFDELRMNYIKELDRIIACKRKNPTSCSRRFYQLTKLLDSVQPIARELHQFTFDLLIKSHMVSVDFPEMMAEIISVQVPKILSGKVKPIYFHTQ
Aromatase (Homo sapiens), sequence (P11511 whole entry, looked up): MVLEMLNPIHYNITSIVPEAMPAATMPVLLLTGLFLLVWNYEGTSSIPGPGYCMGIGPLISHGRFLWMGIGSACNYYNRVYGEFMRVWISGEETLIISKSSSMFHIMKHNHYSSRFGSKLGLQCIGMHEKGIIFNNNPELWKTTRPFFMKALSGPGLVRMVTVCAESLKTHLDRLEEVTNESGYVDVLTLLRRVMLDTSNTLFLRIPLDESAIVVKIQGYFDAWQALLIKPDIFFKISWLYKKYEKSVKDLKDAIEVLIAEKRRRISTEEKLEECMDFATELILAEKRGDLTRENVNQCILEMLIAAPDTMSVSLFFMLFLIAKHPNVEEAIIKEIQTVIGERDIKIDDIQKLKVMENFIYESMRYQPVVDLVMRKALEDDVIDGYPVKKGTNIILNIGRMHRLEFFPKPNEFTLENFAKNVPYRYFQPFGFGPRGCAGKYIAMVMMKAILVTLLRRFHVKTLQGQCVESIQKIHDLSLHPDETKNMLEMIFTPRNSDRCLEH

`CN(C)C(=S)SSC(=S)N(C)C`: the Potency was 47.3 nM (active) and 240 nM (active) and 24.3 nM (active) in [1]; 106 nM (active) and 107 nM (active) and 19.3 nM (active) in assay [2]; 106 nM (active) and 135 nM (active) and 19.3 nM (active) in [3]; 535 nM (active) and 85.9 nM (active) and 34.7 nM (active) in assay [4]; 393 nM (active) and 269 nM (active) and 154 nM (active) in [6]; “inactive and 170 nM (active) and 61.1 nM (active)” in [7]. Besides, the Potency in assay [8] was 133 nM (active) and 9.55 µM (active) and 21.7 nM (active); in assay [9], 94.4 nM (active) and 269 nM (active) and 15.4 nM (active); in the assay with Aromatase (Homo sapiens) it was 188 nM (active) and 47.9 nM (active) and 15.4 nM (active). The call in assay [5] was inactive. Besides, the Potency result in assay [10], in [11], in assay [12], in assay [13] and in assay [14] was “inactive” each time.

With `Clc1cc(Cl)c(-c2cc(Cl)c(Cl)cc2Cl)cc1Cl`, the Potency result in assay [1], in [2], in assay [3], in assay [4], in assay [6] and in [10] was “inactive” throughout. The Potency entry (in [12]; in [14]; with Aromatase (Homo sapiens)) was “inactive” each time.

Consider `O=S(=O)(NS(=O)(=O)C(F)(F)F)C(F)(F)F`, for which the Potency result in assay [1], in [2], in assay [3], in assay [4], in assay [6] and in [12] was “inactive” each time. For the same compound, in assay [14], the Potency result was “inactive”.

For `Oc1ccc([C@H]2CNCc3c2ccc(O)c3O)cc1O`, the Potency entry in assay [15], in [4], in [6], in assay [10], in assay [11] and in [13] was “inactive” in each case. Also, the Potency entry (in assay [16]; in assay [17]; in assay [14]; with Aromatase (Homo sapiens)) was “inactive” in each case.

With `CC(C)NCC(O)c1ccccc1Cl` (centres undefined), the Potency entry in assay [1], in assay [2], in assay [3], in [4], in assay [18] and in assay [6] was “inactive” each time. The Potency entry in assay [7], in assay [8], in assay [9], in [10], in assay [12] and in assay [13] was “inactive” in each case. Besides, the Potency result (in assay [16]; in assay [17]; in [14]; with Aromatase (Homo sapiens)) was “inactive” each time. Further, the compound was classed as inactive in [19] and in assay [5].

On to `Clc1c(Cl)c(Cl)c(Cl)c(Cl)c1Cl`, for which the activity change, negative = cytotoxicity in assay [1] is 20.8% [at 8.52 µM] (inactive); in assay [3] it was -2.7% [at 8.55 µM] (inactive); in assay [4], 3.9% [at 7.04 µM] (inactive); in assay [14] it was 5.59% [at 8.47 µM] (inactive). Further, the activity, negative = cytotoxicity in assay [2] is 6.09% [at 8.53 µM] (inactive); in [12], 18.2% [at 6.72 µM] (inactive). Besides, in assay [6], the viability change, negative = cytotoxic is -2.06% [at 8.47 µM] (inactive). Further, the activity change, negative = cytotoxic in assay [8] was -0.947% [at 8.44 µM] (inactive). Besides, the activity, negative = inhibition in [9] is 0.884% [at 8.44 µM] (inactive). In assay [10], the activation is -1.24% [at 8.08 µM] (inactive).

Regarding `CC(O)C(=O)[O][Hg][c]1ccccc1` (centres undefined), the Potency in assay [1] was 273 nM (active); in assay [2], 217 nM (active); in assay [3] it was 154 nM (active); in assay [4], 2.45 µM (active); in assay [6] it was 4.86 µM (active); in [8] it was 686 nM (active). For the same compound, the Potency in assay [12] is 5490 nM (active); in [13] it was 692 nM [fluorescent] (active); in assay [14], 3060 nM (active); with Aromatase (Homo sapiens), 969 nM (active).

As to `CC(C)=CCN1CC[C@@]2(C)c3cc(O)ccc3C[C@@H]1[C@@H]2C`, the Potency in assay [1] is 19000 nM (active); in [2], 26900 nM (active); in assay [3], 60200 nM (active); in assay [9], 21.4 µM (active). Further, the Potency entry in assay [4], in assay [10], in assay [11], in [13], in assay [16] and in [14] was “inactive” each time. Moreover, the Potency entry with Aromatase (Homo sapiens) is “inactive”.

For `Cc1cnc2c(C(=O)O)c(Cl)ccc2c1`, the Potency entry in assay [1], in assay [2], in [3], in assay [4], in [6] and in assay [9] was “inactive” throughout. The Potency entry in [10], in assay [11], in assay [12], in assay [13], in assay [16] and in assay [17] was “inactive” throughout. Further, the Potency entry (in [14]; with Aromatase (Homo sapiens)) was “inactive” each time.

Values taken from PubChem BioAssay (Tox21).
